Reference: PubChem BioAssay (NCATS)
Inconclusive results are not listed. A call without a number means that no potency is given here. Calls of active or inactive are those of the source. Calls come from the whole dose curve; as a rule, active = well fitted curve in the direction sought with a large enough effect; inconclusive = small, poorly fitted or top-dose-only effect, or another doubt; inactive = no such curve, though single readings can be large; an effect the other way counts as inactive or inconclusive.

How the values were obtained:
[1] = SDT Cancer Cell Toxicity qHTS against the NCATS CANVASS Library (AID 1347365);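 note: SDT canine glioma cells 500 per well in 1536 well plates; series mostly up to about 46 µM; nearly all actives have a fitted effect of over 60% in size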
Summary of the method: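 qHTS, SDT dog glioma line, 500 cells/well; cpds 11 pts; 72 hr, 37C, 5% CO2; CellTiterGlo ATP luminescence.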

[2] = KB-3-1 Cancer Cell Toxicity qHTS against the NCATS CANVASS Library (AID 1347366); note: series mostly up to about 46 µM; nearly all actives have a fitted effect of over 75% in size
Summary of the method: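 500 KB-3-1 cells/well; compounds pin-transferred, 11-pnt series; 72 hr, 37C/5% CO2; CellTiter-Glo, 10 min RT; luminescence read-out.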

[3] = qHTS for ATAD5 Agonist screened against the NCATS CANVASS Library (AID 1347367)
Summary of the method: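 Luminescence read-out: ATAD5-driven luciferase in stably transfected HEK 293T cells, which rises post-transcriptionally with DNA damage. Cells were exposed 16hr at 37C to test compound; a CellTiter-Fluor fluorescence read (1hr) measured viability first.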

[4] = G06 Cancer Cell Toxicity qHTS against the NCATS CANVASS Library (AID 1347368); note: series mostly up to about 46 µM; nearly all actives have a fitted effect of over 60% in size
Summary of the method: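 Dog G06 glioma line, 500 cells/well; cpds pin-transferred, 11-pt; 72 hr, 37C/5% CO2; CellTiterGlo luminescence (ATP) endpoint.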

[5] = MCF7 Cancer Cell Toxicity qHTS against the NCATS CANVASS Library (AID 1347369); note: series mostly up to about 46 µM
Summary of the method: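 Luminescent ATP signal (CellTiterGlo) served as the cytotoxicity read-out after MCF7 breast cancer cells had been incubated 72 hr at 37C with natural products in an 11-point titration.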

[6] = qHTS for ATAD5 Antagonist screened against the NCATS CANVASS Library (AID 1347370);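 note: HEK293T cells carrying an ATAD5 luciferase reporter co-treated with 10 µM 5-fluorouridine; series mostly up to about 46 µM; nearly all actives have a fitted effect of over 65% in size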
Summary of the method: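 HEK293T cells with stably integrated ATAD5-luciferase reporter, 2000/well, 5 h attachment; compounds plus 10 µM 5-fluorouridine, 16 h at 37 °C. Luciferase luminescence read, with CellTiter-Fluor viability read first.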

[7] = J3T Cancer Cell Toxicity qHTS against the NCATS CANVASS Library (AID 1347371);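 note: J3T is a canine glioma cancer cell line seeded at 500 cells per well; series mostly up to about 46 µM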
Summary of the method: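 Cells plated at 500 per well, compounds pin-transferred, plates incubated 72 hr at 37C, then CellTiterGlo added and luminescence read to measure ATP content.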

[8] = molecular target: Nuclear receptor subfamily 1 group I member 3 (Homo sapiens) (UniProt Q14994); experiment: qHTS for Constitutive Androstane Receptor (CAR) Antagonist screened against the NCATS CANVASS Library (AID 1347372);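 note: cells stimulated with 50 nM CITCO agonist so inhibition reflects antagonism; series mostly up to about 46 µM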
Chain of Nuclear receptor subfamily 1 group I member 3 (Homo sapiens) (Q14994 whole entry, looked up): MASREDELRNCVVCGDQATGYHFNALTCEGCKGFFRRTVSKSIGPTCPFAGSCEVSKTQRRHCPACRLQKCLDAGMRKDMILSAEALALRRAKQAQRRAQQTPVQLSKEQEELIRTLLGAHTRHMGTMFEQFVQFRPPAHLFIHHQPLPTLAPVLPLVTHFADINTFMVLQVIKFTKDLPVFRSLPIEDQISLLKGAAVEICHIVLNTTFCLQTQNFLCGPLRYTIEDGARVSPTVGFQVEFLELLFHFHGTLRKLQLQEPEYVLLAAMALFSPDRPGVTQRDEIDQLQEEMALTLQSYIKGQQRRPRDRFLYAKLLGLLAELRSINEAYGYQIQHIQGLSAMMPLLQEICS
Summary of the method: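 HepG2 cells stably carrying hCAR and a CYP2B6-2.2kb luciferase reporter were exposed to compounds plus 50 nM CITCO for 24hr at 37C. CAR activity was read by ONE-Glo luminescence, with viability measured first by CellTiter-Fluor.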

[9] = molecular target: Nuclear receptor subfamily 1 group I member 3 (Homo sapiens) (UniProt Q14994); experiment: qHTS for Constitutive Androstane Receptor (CAR) Agonist screened against the NCATS CANVASS Library (AID 1347373);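 note: every well also contained 1.5 µM PK11195 alongside the test compound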
Summary of the method: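 HepG2-hCAR-CYP2B6 cells, 2500/well, attached 4hr; cpd + PK11195 1.5uM final; 24hr 37C 5% CO2. CellTiter-Fluor viability read, then ONE-Glo luminescence for CAR activation.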

[10] = 10-beta competent E. coli microbial cell viability qHTS against the NCATS CANVASS Library (AID 1347376); note: series mostly up to about 46 µM
Summary of the method: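 E. coli 10-beta, 0.2 OD; cpds 11-pt; o/n 37C, 5% CO2; BacTiter-Glo 20 min RT; luminescence (ATP) = viable cells. Daunomycin ctrl.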

[11] = DH5-alpha competent E. coli microbial cell viability qHTS against the NCATS CANVASS Library (AID 1347377); settings: outcome: dose series up to 46.1 µM
Summary of the method: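 qHTS, 11-pt; E. coli DH5-alpha, 0.2 OD; o/n 37C/5% CO2; BacTiter-Glo, 20 min RT; luminescence.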

[12] = qHTS for H2AX Agonists against the NCATS CANVASS Library (AID 1347378)
Summary of the method: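 TR-FRET readout (ex 320 nm, em 665/620 nm ratio) of phospho-H2AX (S139) in CHO-K1 lysates. Cells treated 3 hr at 37C with compound titration, 0.76% DMSO; lysis 30 min, antibody detection 24 hr at RT.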

[13] = qHTS for Inflammasome Signaling Inhibitors: IL-1-beta AlphaLISA screen against the NCATS CANVASS Library (AID 1347379);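 note: human THP-1 cells primed with LPS then triggered with ATP; secreted IL-1B measured as AlphaLISA emission at 615 nm; lower signal means less IL-1B release which is the wanted effect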
Summary of the method: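 THP-1 cells pretreated 1 hr with compound (up to 57.5 uM final), then stimulated with LPS (250 ng/mL final) and ATP (1.25 mM final). Secreted IL-1B measured by AlphaLISA after 16 hr; glyburide as positive control.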

[14] = qHTS for Antimalaria activity screened against the NCATS CANVASS Library (AID 1347380); note: nearly all actives have a fitted effect of over 40% in size; note: potency is the fitted concentration of half-maximal effect
Summary of the method: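 Dd2 strain, infected erythrocytes 2.5% Hct final / 0.3% parasitemia. 11-pt qHTS titration, 72 h, 37C, 5% O2, 5% CO2. Lysis buffer + SYBR Green, 18 h, fluorescence 485/535 nm.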

[15] = Inflammasome Signaling qHTS Counterscreen: IL-1-beta AlphaLISA counterscreen against the NCATS CANVASS Library (AID 1347381);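 note: cell-free check with purified IL-1β in medium and no THP-1 cells; series mostly up to about 57 µM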
Summary of the method: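 Cell-free interference check: compounds added to medium spiked with 4 pg purified IL-1β. Anti-IL-1β acceptor beads (6 ug/mL) with 0.6 nM biotinylated antibody added for 1 h at RT, then streptavidin donor beads (24 ug/mL) for 30 min in the dark. AlphaLISA read at 680/615 nm.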

[16] = Cytotoxicity qHTS for assessment of Hepg2 cells membrane integrity screened against the NCATS CANVASS Library (AID 1347387)
Summary of the method: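 qHTS, 11-pt conc. series, 0.59 nM - 46 uM final; HepG2 2000 cells/well, overnight attachment; 5 hr compound exposure 37C/5% CO2; CytoTox-ONE, 10 min RT; fluorescence ex560/em590 = LDH from damaged membranes.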

[17] = qHTS for Activators of p53 Stress Response Pathway screened against the NCATS CANVASS Library (AID 1347388)
Summary of the method: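 p53RE-bla HCT-116 cells (4000/well) were plated 5 h at 37C, exposed to compounds for 16 h at 37C over an 11-point concentration series, then loaded with CCF4 for 2 h at room temperature; 460/530 nm emission ratio read.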

[18] = qHTS assay for small molecule disruptors of mitochondrial membrane potential screened against the NCATS CANVASS Library (AID 1347389); note: series mostly up to about 46 µM; nearly all actives have a fitted effect of over 60% in size
Summary of the method: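 HepG2, 2,000 cells/well, attached overnight; compound 1 hr, 37C, 5% CO2; Mito-MPS dye 30 min, 37C; fluorescence 535 nm (monomer) and 590 nm (aggregate); decreased 590/535 ratio = depolarization.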

[19] = Secretion counterscreen for inhibitors of the SERCaMP assay screened against the NCATS CANVASS Library (AID 1347390);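 note: light from luciferase secreted into medium read as a measure of general secretion; series mostly up to about 77 µM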
Summary of the method: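 Luminescence from constitutively secreted GLuc in SH-SY5Y-GLuc STOP cells, read after coelenterazine addition, served as read-out. Compounds tested 0.001 - 77 uM for 20 h at 37C; Brefeldin A as positive control.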

[20] = qHTS for activators of Nrf2/ARE signaling pathway screened against the NCATS CANVASS Library (AID 1347391); note: nearly all actives have a fitted effect of over 60% in size
Summary of the method: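 Plate ARE-bla HepG2 cells at 2000/well and let them settle 5 h. Pin-transfer compounds in DMSO, incubate 16 h at 37C. Load CCF4 for 2 h at room temperature and read blue/green fluorescence.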

| SMILES | outcome [1] | outcome [2] | outcome [3] | outcome [4] | outcome [5] | outcome [6] | outcome [7] | outcome [8] | outcome [9] | outcome [10] | outcome [11] | outcome [12] | outcome [13] | Potency [14] | outcome [15] | outcome [16] | outcome [17] | outcome [18] | outcome [19] | outcome [20] |
| --- | --- | --- | --- | --- | --- | --- | --- | --- | --- | --- | --- | --- | --- | --- | --- | --- | --- | --- | --- | --- |
| O=C1C[C@@H]2OCC=C3CN4CC[C@]56c7ccccc7N1[C@H]5[C@H]2[C@H]3C[C@H]46 | inactive | inactive | inactive | inactive | inactive | inactive | inactive | inactive | inactive | inactive | inactive | inactive | inactive | 13 µM (active) | inactive | inactive | inactive | inactive | inactive | inactive |
| COc1ccc2[nH]cc(CCN)c2c1 | – | inactive | inactive | inactive | inactive | inactive | inactive | inactive | inactive | inactive | inactive | inactive | inactive | inactive | inactive | inactive | inactive | inactive | inactive | inactive |
